# FMDV inh: foot and mouth disease virus antiviral activity | FMDV antiviral cell-based qHTS | AID 1159524 | Potency, µM (doses to about 57.9 µM), for inactives: top-dose activity change, negative = inhibition, actives largely listed as inhibitors | 410,000 tested, 1.2% active; calls by dose curve; tested in HEK293T cells; also: read-out not given here; potency is read from the fitted curve at half-maximal effect; % is scaled to controls: 0 for no effect and ±100 for the full control effect; nearly all actives have a fitted effect of over 45% in size
# CHX counter: counter-screen for Shiga toxin inhibitors: cycloheximide protein synthesis inhibition | cell reporter, cycloheximide protein synthesis inhibition counterscreen | max response, % | 300,000 tested, 12% active | AID 2314; in the data active = max response mostly above about 13%, no sharp cut-off; inactive = mostly below about 14%; also: read at 38.3 µM for the half of the compounds with a filed dose; 0% is about no effect
# MARV entry inh: inhibitors of Marburg virus binding or cell entry | Marburg virus pseudotyped entry inhibition, cell reporter | Potency, µM (top dose mostly 37.8 µM), for the others: at the top dose activity change, negative = inhibition, most hits filed as inhibitors | 300,000 tested, 1.8% active | AID 540276; calls by dose curve; tested in HEK293 cells; also: potency is read from the fitted curve at half-maximal effect; % is scaled to controls: 0 for no effect and ±100 for the full control effect
# HCV inh: blocks hepatitis C virus; Huh7.5.1 HCVcc-Cre infection, luciferase reporter, 44 h; Potency, µM (top dose mostly 41.8 µM), without a hit: at the top dose activity change, negative = inhibition, usual class: inhibitors; 340,000 tested, 3.4% active; AID 651820; active = well fitted inhibition curve with a large enough effect; inconclusive = small, poorly fitted or top-dose-only effect, or another doubt; inactive = no such curve, though single readings can be large or run the other way; also: potency is read from the fitted curve at half-maximal effect; % is scaled to controls: 0 for no effect and ±100 for the full control effect
#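 HCVcc-Cre virus at an moi near 0.5 was added right after compound to cells cultured 4 h from seeding (1,000 cells/well). Luciferase activity was determined 44 h later, 15 min after substrate addition at RT.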
# Lassa entry inh: blocks Lassa virus binding to or entry into cells; Lassa virus pseudotype entry inhibition, cell reporter; Potency, µM (top dose mostly 37.9 µM), for the others: at the highest dose activity change, negative = inhibition, most hits filed as inhibitors; 300,000 tested, 1.2% active; AID 540256; calls by dose curve; tested in HEK293 cells; also: potency is read from the fitted curve at half-maximal effect; % is scaled to controls: 0 for no effect and ±100 for the full control effect; nearly all actives have a fitted effect of over 50% in size
# Shiga toxin inh: Shiga toxin inhibition. Vero cells, Shiga toxin protein synthesis inhibition reporter. inhibition, % at 38.7 µM. 290,000 tested, 9.2% active. AID 2315; in the data active = inhibition mostly above about 28%, no sharp cut-off; inactive = mostly below about 43%; also: 0% is about no effect
# The depositor's hits bear a star; ? = inconclusive; nt = no result shown; [ ] = dose if it differs, or a comment. Shown are actives, neighbours in structure and some others; about 13% of the full set was active somewhere.
SMILES,FMDV inh,CHX counter,MARV entry inh,HCV inh,Lassa entry inh,Shiga toxin inh
CC(C)(C)CC(=O)Nc1nnc(CCc2ccccc2)s1,31%,29*,?,19%,?,93
CC(C)(C)C1CCC(=NNC(=O)CN(c2ccccc2)S(C)(=O)=O)CC1 (stereo not drawn),-16%,43*,5%,-1%,11%,90*
COc1ccc2c(c1)c(/C=N/Nc1nc3ccccc3[nH]1)c(C)n2C,?,7,?,?,?,36
COc1ccccc1Nc1nc(NCc2ccco2)c2ccccc2n1,?,24*,?,?,-20%,32
Cc1noc(C)c1COc1ccccc1C(=O)NCCc1ccccc1,-16%,nt,-11%,3.2µM*,8%,nt
CC(=O)Nc1ccc(N=c2cc([N+](=O)[O-])cc(Cl)n2O)cc1,0%,-5,?,10µM*,?,-8
Cc1ccc2c(c1)nnn2C1CCN(CC(=O)Nc2ccc3c(c2)OCCO3)CC1,-10%,26*,-1%,-13%,?,22
Cc1cccc(C(=O)c2c(N)sc3c2CCC(C)C3)c1 (stereo not drawn),35%,59*,1%,?,11%,126*
COc1cc(SC)ccc1C(=O)OCC(=O)N1CCCC1,25%,40*,17%[46.1 µM],-8%,-15%,50*
CCOC(=O)NC(=O)CSc1nc(C)cc(C(F)(F)F)c1C#N,46%,31*,3%,-7%,20%,84*
COc1ccccc1OCCC(=O)OCC(=O)Nc1ccc(Br)cc1F,7%,-2,1%[46.1 µM],6%,-1%,17
CSc1cccc(NC(=O)Nc2ccc(Cl)cc2)c1,20%,12,-2%[46.1 µM],-29%,-27%,28
COC(=O)NN=C1CCC(c2ccccc2)CC1 (stereo not drawn),6%,25,1%[46.1 µM],17%,1%[46.1 µM],30*
Cc1nnc(N(C)C(=O)c2ccccn2)s1,-7%,-3,9%,23%,16%,-16
O=C(NCC1CCCO1)C(=O)c1c[nH]c2ccccc12 (stereo not drawn),43%,27*,nt,24%,nt,162*
O=[N+]([O-])c1ccc(CSc2ccc(-c3ccccn3)nn2)cc1,-14%,-1,14%[46.1 µM],-22%,-1%[46.1 µM],20
COc1ccc2c(c1O)-c1cc(O)cc3c1[C@@H](C2)N(C)CC3,-14%,nt,nt,nt,nt,nt
CC(C)[C@@H]1NC(=O)c2cc([N+](=O)[O-])cc(I)c2OCC[C@@H](C(N)=O)NC(=O)[C@H](CCC(=O)O)NC1=O,-12%,-4,-41%,11%,-7%,-20
Cc1ccc(C(=O)Nc2oc(-c3ccccc3)cc2C#N)cc1,-6%,7,?,-6%,2%,-2
Cc1cc(Nc2cccc(O)c2)c2ccccc2n1,nt,6,nt,nt,nt,-7
Cc1cc(=O)oc2cc(Oc3ccc(C(N)=O)cc3[N+](=O)[O-])ccc12,-10%,-2,nt,-4%,nt,-4
Cc1ccc(C(=O)NC2CCCCNC2=O)cc1 (stereo not drawn),67%,29*,nt,28%,nt,94*
CCCn1c(=O)c2ccccc2n2c(SCC(=O)NCc3cccs3)nnc12,-10%,0,6%,-4%,-7%,-6
COc1ccc(CNC(=O)C/C(C)=N/NC(=O)Cc2ccc(OC)cc2)cc1,-6%,-1,5%,7%,-12%,-5
COc1cccc(NC(=O)CN(C)C(C)C(=O)Nc2ccc(C(C)=O)cc2)c1 (stereo not drawn),-23%,-5,nt,-8%,nt,-7
SMILES,FMDV inh,CHX counter,MARV entry inh,HCV inh,Lassa entry inh,Shiga toxin inh
CC(=O)c1ccc(N2Cc3ccccc3/C2=N\C(=O)Nc2ccccc2)cc1,13%,28*,14%,-7%,0%,43
Nc1nonc1C(=O)N/N=C/c1ccc([N+](=O)[O-])o1,-30%,44*,?,?,?,76*
Cc1cc(SCC(=O)c2ccccc2)nc(=O)[nH]1,8%,63*,nt,8%,nt,85*
N#Cc1c(C(F)(F)F)cc(-c2ccccc2)nc1SCCN1CCOCC1,nt,-2,?,7.9µM*,-26%,-11
O=C(NNC(=O)C1CCC(C(=O)NNC(=O)c2cccs2)CC1)c1cccs1 (stereo not drawn),-4%,2,?,22%,-1%[46.1 µM],6
Cc1ncc(CO)c2c1Oc1nc(-c3ccccc3)nc(SCC(=O)N3CCCCC3)c1C2,-28%,-9,?,?,?,-2
COc1ccc(Cl)cc1S(=O)(=O)N1CCN(Cc2ccc3c(c2)OCO3)CC1,-18%,-1,-11%,-12%,6%,-11
COc1cc(CCC(=O)OCC(=O)Nc2c(Cl)cccc2Cl)cc(OC)c1OC,-26%,-5,-14%[46.1 µM],10%,-2%,-2
